# mIDH1 inhibitor: blocks human mutant IDH1 R132H enzyme; hit rate 0.093% among 390,000; Potency, µM (titrated, usually from 76.6 µM), for the others: at the highest dose activity change, negative = inhibition, most hits filed as inhibitors; IDH1-R132H enzyme, NADPH consumption, diaphorase/resazurin fluorescence; O75874; AID 602179; note: potency is the fitted concentration of half-maximal effect; nearly all actives have a fitted effect of over 65% in size
#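 IDH1-R132H (0.5 ug/mL dispensed) in pH 7.5 Tris buffer was preincubated 30 min with compound, then given a substrate mix of 0.016 mM NADPH and 2 mM alpha-KG for 80 min at room temperature; remaining NADPH was read by diaphorase/resazurin fluorescence.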
# rTrxR1 inhibitor: blocks rat thioredoxin reductase 1 | O89049 | recombinant rTrxR1, NADPH fluorescence consumption, selenite substrate | Potency, µM (top dose mostly 114 µM), for the others: top-dose activity change, negative = inhibition, actives largely listed as inhibitors | hit rate 1% among 390,000; note: potency is the fitted concentration of half-maximal effect; nearly all actives have a fitted effect of over 65% in size
# Target sequence (O89049 whole entry, looked up): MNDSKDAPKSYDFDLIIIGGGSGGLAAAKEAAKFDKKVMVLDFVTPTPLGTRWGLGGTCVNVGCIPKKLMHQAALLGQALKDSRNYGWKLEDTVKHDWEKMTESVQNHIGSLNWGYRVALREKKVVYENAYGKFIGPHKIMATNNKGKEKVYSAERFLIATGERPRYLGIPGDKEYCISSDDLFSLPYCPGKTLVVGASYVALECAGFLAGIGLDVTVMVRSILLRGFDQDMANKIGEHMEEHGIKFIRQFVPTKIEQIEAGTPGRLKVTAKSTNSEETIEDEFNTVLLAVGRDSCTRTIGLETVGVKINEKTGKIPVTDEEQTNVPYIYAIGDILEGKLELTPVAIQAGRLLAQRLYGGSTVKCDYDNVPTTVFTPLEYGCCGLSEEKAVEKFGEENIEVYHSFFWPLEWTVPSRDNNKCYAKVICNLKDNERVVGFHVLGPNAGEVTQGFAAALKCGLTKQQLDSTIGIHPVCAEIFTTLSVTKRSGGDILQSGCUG
#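 Rat TrxR1 (90 nM in the dispensed reagent) was pre-reduced with 400 uM NADPH for 5 min at room temperature, then incubated with compound for 15 min. After 400 uM selenite was added, NADPH fluorescence (Ex 340/Em 450 nm) was followed for 8 min.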
# TrxR1 substrate: substrates of rat thioredoxin reductase 1; purified TrxR1 substrate turnover, NADPH consumption readout; hit rate 0.01% among 390,000; Potency, µM (series often up to 114 µM), without a hit: at the highest dose activity change, negative = substrate turnover; AID 588456; O89049; note: potency is the fitted concentration of half-maximal effect; nearly all actives have a fitted effect of over 50% in size
#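 Rat TrxR1, dispensed at 90 nM, was prereduced with 400 uM NADPH (final) for 5 min at ~22 deg C, then incubated with compound 15 min before 400 uM selenite. A first-read NADPH fluorescence drop versus no-compound background flagged substrates.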
# Eya2 inh: Eya2 (human) phosphatase inhibition. hit rate 0.006% among 330,000. Potency, µM (highest dose often 76.9 µM), without a hit: top-dose activity, negative = inhibition, actives largely listed as inhibitors. recombinant Eya2, OMFP fluorescence dephosphorylation (OMFP is methylfluorescein phosphate); note: potency is the fitted concentration of half-maximal effect
#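 Eya2 protein (added as 0.2 uM solution) was preincubated with compound for 10 min at ambient temperature in 50 mM HEPES pH 7.5, 50 mM NaCl, 5 uM MgCl2, 0.05% BSA, 1 mM DTT. OMFP (added at 50 uM) then reacted 10 min; fluorescence read at 485/525 nm.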
# Coupling enz: counter-screen for Giardia aldolase inhibitors: coupling enzyme system. AID 2472. hit rate 0.67% among 290,000. activity change, negative = inhibition, % at 58.2 µM, hits read low. coupling enzyme system counterscreen, AmpLite Red fluorescence; in the data active = activity change below about -30%
#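 Coupling enzymes only (glyceraldehyde-3-phosphate) + compound, at 57.5 uM final, 10 min RT; add substrate/coupling/AmpLite Red mix, 20 min RT; fluorescence ex 525/em 598 nm. Actives flag coupling-system interference.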
# Starred values were filed as active, the others as inactive; ? = inconclusive; nt = no result given; ! = not active in a repeat; [ ] = remark or other dose. An excerpt weighted towards active compounds, which were near 1.5% of everything screened. Unless noted, calls come from the whole dose curve; as a rule, active = well fitted curve in the direction sought with a large enough effect; inconclusive = small, poorly fitted or top-dose-only effect, or another doubt; inactive = no such curve, though single readings can be large; an effect the other way counts as inactive or inconclusive. % is set by controls: 0 for no effect and ±100 for the full control effect.
SMILES,mIDH1 inhibitor,rTrxR1 inhibitor,TrxR1 substrate,Eya2 inh,Coupling enz
COc1ccc2c(c1)c1nnc(SC(C)C)nc1n2C,nt,-10%,4%,nt,nt
O=C(N/N=C/c1cc(Br)c(Br)o1)c1cccnc1,7%,?,-16%,-6%,-55*
CCNC(=O)c1c(NC(=O)c2nc(S(=O)(=O)CC)ncc2Cl)sc2c1CCCC2,13%,14µM*,-9%,nt,nt
O=C(Nc1ccccc1Sc1ccccc1)c1cnn2c1NC(=C1CC1)C=C2C(F)(F)F,nt,-9%,-8%,nt,nt
COc1ccc(C(=O)/C=C/C(=O)N(CC(=O)NC2CCCCC2)CC2CCCO2)c(O)c1 (centres undefined),-4%,1.3µM*,-14%,-4%,4
O=C1/C(=C/N(C(=O)c2ccco2)c2ccc(Br)cc2)Sc2ccccc21,-13%,14µM*,-4%,9%,0
COC(=O)CCCC1=CC2=CC(=O)C(C)(OC(=O)c3cccs3)C(=O)C2=CN1CCCCO (centres undefined),2%,11%[57.1 µM],3%[57.1 µM],4%,-41*!
COc1ccc(N2C(=O)CC(N3CCN(c4ccc(Cl)cc4)CC3)C2=O)cc1 (centres undefined),-3%,-2%,-2%,1%,0
CSc1nnc(NC(=O)c2nc(S(=O)(=O)Cc3ccccc3F)ncc2Cl)s1,1%,40µM*,-2%,8%,2
CCc1cc2c(=O)[nH]c(-c3ccccn3)nc2s1,10%,2%,-2%,3%,-16
Cc1ccc(S(=O)(=O)CCC(=O)N2CCN(c3ccc(Cl)cc3)CC2)cc1,14%,50µM*,0%,-12%,1
COc1ccc(-c2nc(NC(C)=O)sc2-c2ccc(OC)cc2)cc1,0%,4%[57.1 µM],15%,-22%,-52*
O=C1C=CC(=O)N1c1ccc2c(c1)C(NC(=O)C(F)(F)F)c1ccccc1-2 (centres undefined),-2%,1.8µM*,4%,nt,nt
N#CC1=C(S)N(c2ccccc2)C(c2ccc(-c3cccc(Cl)c3)o2)NC1=O (centres undefined),41µM*,40µM*,-4%,-3%,5
Oc1ccc[n+](CC(O)c2ccccc2)c1 (centres undefined),-17%,9%[57.1 µM],10%[57.1 µM],-13%,nt
CC[C@H](C)[C@H](NC(=O)[C@H](CCC(=O)O)NC(=O)[C@H](CC(N)=O)NC(=O)[C@@H](N)[C@@H](C)O)C(=O)N[C@H](C(=O)N[C@@H](CCC(=O)O)C(=O)N[C@@H](CCC(=O)O)C(=O)N[C@@H](CCC(N)=O)C(=O)N[C@@H](Cc1ccc(O)cc1)C(=O)N[C@H](C(=O)N1CCC[C@H]1C(=O)N[C@@H](CCC(N)=O)C(=O)N[C@@H](CO)C(=O)N[C@@H](CC(C)C)C(=O)N[C@@H](C)C(=O)N[C@H](C(=O)N[C@@H](CC(C)C)C(=O)N[C@@H](CCC(=O)O)C(=O)N[C@@H](CO)C(=O)N[C@H](C(=O)N[C@@H](Cc1ccccc1)C(=O)N[C@@H](CCC(N)=O)C(=O)N[C@@H](CCC(=O)O)C(=O)N[C@@H](CC(C)C)C(=O)NCC(=O)N[C@@H](CCCCN)C(=O)N[C@@H](CC(C)C)C(=O)N[C@H](C(=O)NCC(=O)N1CCC[C@H]1C(=O)N[C@@H](CC(N)=O)C(=O)N[C@@H](CO)C(=O)N[C@@H](CCC(N)=O)C(=O)O)[C@@H](C)O)C(C)C)[C@@H](C)O)[C@@H](C)O)C(C)C,nt,nt,nt,nt,2
CC(C)C[C@H]1CN([C@@H](Cc2ccc(O)cc2)CN2CCC[C@@H]2CN2C(=O)C(=O)NC[C@@H]2Cc2ccccc2)C(=O)C(=O)N1CC1CCCCCC1,?,6%,0%,nt,nt
Cn1c(SCC(=O)NCc2ccco2)nnc1-c1cccc(NC(=O)c2ccccc2)c1,nt,-4%,-4%,nt,nt
COc1ccc(CN(Cc2ccccc2)C(=O)CN2CCN(C)CC2)cc1COc1ccc(NC(C)=O)cc1,nt,-23%,-3%,nt,nt
O=C(CCS(=O)(=O)c1ccccc1)N(CCCN1CCOCC1)c1nc2ccccc2s1,3%,14µM*,-1%,4%,nt
NC(=O)c1cc[n+](CC2=C(C(=O)O)N3C(=O)[C@@H](NC(=O)[C@@H](c4ccccc4)S(=O)(=O)[O-])[C@H]3SC2)cc1,nt,45µM*,13%[57.1 µM],5%,nt
O=c1cc(O)c2ccc(O)cc2o1,0%,10%[57.1 µM],29%[57.1 µM],-13%,0
CC1(OC(=O)c2cnc3ccccc3n2)C(=O)C=C2C=C(c3ccsc3)OC=C2C1=O (centres undefined),nt,nt,nt,nt,0
COc1ccc(S(=O)(=O)N2CCCN(CCC(=O)Nc3cccc(C(F)(F)F)c3)CC2)cc1,2%,-8%,-7%,-12%,1
O=C(CCN1CCC(c2ccccc2)C1)c1cccs1 (centres undefined),1%,?,7%[11.4 µM],-10%,1
SMILES,mIDH1 inhibitor,rTrxR1 inhibitor,TrxR1 substrate,Eya2 inh,Coupling enz
C=CCn1c(O)c(CN2CCOCC2)c(C)c(C#N)c1=O,7%,-15%,6%,-3%,-31*
COc1ccc(NC(=O)CCl)cn1,nt,nt,nt,2%,-40*
CCOc1ccc(S(=O)(=O)NCc2ccccc2Cl)cc1C(N)=O,35%,26%[0.0914 µM],-7%,-10%,-37*
COc1cc(/C=C2\C=Cc3ccccc32)cc(OC)c1OC,nt,-8%,-3%,nt,nt
O=C(NNC1=C(C(=O)C(F)(F)F)CCC1)c1ccccc1O,21%,-22%,-11%,-22%,-2
Cc1nnc(NC(=O)c2nc(S(=O)(=O)Cc3ccccc3C)ncc2Cl)s1,0%,50µM*,7%,4%,1
O=C1c2cc(O)cc(O)c2OC[C@@H]1c1ccc(O)c(O)c1,nt,nt,nt,nt,-2
CCC[N+](C)(C)c1ccc(/C=C/c2ccnc3ccccc23)cc1,nt,-25%,-11%,nt,nt
CCCCN(CC)CCNC(=O)CCC(=O)Nc1ccc2nc(N3CCN(C)CC3)cc(C)c2c1,0%,-32%,43%,-15%,-34*
Clc1ccc(/C=C/c2ccc3ccccc3n2)cc1Cl,nt,?,-4%,nt,nt
CC(C)[C@@H]1CC[C@@H](C)C[C@@H]1P(=O)(c1ccccc1)c1ccccc1,nt,8%[57.1 µM],1%[57.1 µM],-13%,nt
O=C(NCc1ccco1)c1cccc2c1C(=O)c1ccc(N3CCC(Cc4ccccc4)CC3)cc1S2(=O)=O,8%,-10%[57.1 µM],1%[57.1 µM],9%,nt
CN(C)CC(=O)c1c(N)n(Cc2ccccc2)c(=O)n(C)c1=O,-3%,20%[57.1 µM],3%[57.1 µM],2%,1
Cc1ccc(NC(=O)c2cc(N3C(=O)C=CC3=O)ccc2N2CCOCC2)cc1Cl,0%,3.5µM*,-9%,-1%,-3
COC(=O)c1nc2ccc(N3CCOCC3)cc2c(C)c1C(=O)OC,3%,30%[57.1 µM],14%[57.1 µM],4%,-51*
Cc1ccc(/C=C/C(=O)c2ccc(O)cc2)cc1,-10%,-12%,-4%,-23%,1
CCOc1cccc2cc(-c3nnc(NCc4ccco4)s3)c(=O)oc12,3%,7.9µM*,12%[57.1 µM],-4%,-2
CC(c1ccc(N(C)C)cc1)c1ccnc2ccccc12 (centres undefined),nt,24%,5%,nt,nt
CCNC(=O)N1CCN(/[N+]([O-])=N/Oc2ccc([N+](=O)[O-])cc2[N+](=O)[O-])CC1,nt,14µM*,-7%,nt,nt
CCC1(c2ccc(OC)cc2)NC(=O)N(C)C1=O (centres undefined),nt,nt,nt,nt,1
